{"source": "the supplement of paper PMC8728848", "test_in_all_cases": "glycan array binding signal (z-score within array); higher = stronger binding", "conditions_in_all_cases": "glycan notation: IUPAC condensed, linker removed", "key": {"Fuc(a1-2)Gal": {"target": "Fuc(a1-2)Gal", "summary_of_the_method": "(§1)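 Glycan array data came from 3228 arrays in the Consortium for Functional Glycomics database, and only arrays with an available protein sequence were kept. Glycan names were put into IUPAC-condensed notation, and columns mapping to the same glycan were averaged. The binding signal is a within-array Z-score, averaged across arrays of one protein sequence run at different concentrations or buffers and across linkers. A negative Z-score can be read as non-binding.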"}, "[1]": {"target": "Fuc(a1-2)Gal(b1-3)GalNAc(a1-3)[Fuc(a1-2)]Gal(b1-4)GlcNAc", "summary_of_the_method": "as §1"}, "[2]": {"target": "Fuc(a1-2)Gal(b1-3)[Fuc(a1-4)]GlcNAc(b1-3)[Gal(b1-4)GlcNAc(b1-6)]Gal(b1-4)Glc", "summary_of_the_method": "as §1"}, "[3]": {"target": "Fuc(a1-2)Gal(b1-4)GlcNAc(b1-2)Man(a1-3)[Fuc(a1-2)Gal(b1-4)GlcNAc(b1-2)Man(a1-6)]Man(b1-4)GlcNAc(b1-4)[Fuc(a1-6)]GlcNAc", "summary_of_the_method": "as §1"}, "[4]": {"target": "Fuc(a1-2)Gal(b1-4)GlcNAc(b1-3)[Fuc(a1-3)[Gal(b1-4)]GlcNAc(b1-6)]Gal(b1-4)Glc", "summary_of_the_method": "as §1"}, "[5]": {"target": "Fuc(a1-2)Gal(b1-4)GlcNAc(b1-6)GalNAc", "summary_of_the_method": "as §1"}, "[6]": {"target": "Fuc(a1-2)Gal(b1-4)[Fuc(a1-3)]GlcNAc(b1-2)Man(a1-3)[Fuc(a1-2)Gal(b1-4)[Fuc(a1-3)]GlcNAc(b1-2)Man(a1-6)]Man(b1-4)GlcNAc(b1-4)[Fuc(a1-6)]GlcNAc", "summary_of_the_method": "as §1"}, "[7]": {"target": "Fuc(a1-2)[Gal(a1-3)]Gal(b1-3)GlcNAc(b1-2)Man(a1-3)[Fuc(a1-2)[Gal(a1-3)]Gal(b1-3)GlcNAc(b1-2)Man(a1-6)]Man(b1-4)GlcNAc(b1-4)GlcNAc", "summary_of_the_method": "as §1"}, "[8]": {"target": "Fuc(a1-2)[Gal(a1-3)]Gal(b1-3)GlcNAc(b1-6)GalNAc", "summary_of_the_method": "as §1"}, "[9]": {"target": "Fuc(a1-2)[Gal(a1-3)]Gal(b1-4)GlcNAc", "summary_of_the_method": "as §1"}, "[10]": {"target": "Fuc(a1-2)[GalNAc(a1-3)]Gal(b1-4)GlcNAc(b1-2)Man(a1-3)[Fuc(a1-2)[GalNAc(a1-3)]Gal(b1-4)GlcNAc(b1-2)Man(a1-6)]Man(b1-4)GlcNAc(b1-4)[Fuc(a1-6)]GlcNAc", "summary_of_the_method": "as §1"}, "[11]": {"target": "Fuc(a1-2)[GalNAc(a1-3)]Gal(b1-4)[Fuc(a1-3)]GlcNAc(b1-3)GalNAc", "summary_of_the_method": "as §1"}, "[12]": {"target": "Fuc(a1-3)[Gal(b1-4)]GlcNAc(b1-6)GalNAc", "summary_of_the_method": "as §1"}, "[13]": {"target": "Gal(a1-3)Gal(b1-4)GlcNAc(b1-2)Man", "summary_of_the_method": "as §1"}, "[14]": {"target": "Gal(b1-3)GalNAc(b1-4)Gal(b1-4)Glc", "summary_of_the_method": "as §1"}, "[15]": {"target": "Gal(b1-3)[Neu5Ac(b2-6)]GalNAc", "summary_of_the_method": "as §1"}, "Gal(b1-4)GlcNAc(b1-2)Man": {"target": "Gal(b1-4)GlcNAc(b1-2)Man", "summary_of_the_method": "as §1"}, "[16]": {"target": "Gal(b1-4)GlcNAc(b1-2)Man(a1-3)[Gal(b1-4)GlcNAc(b1-2)Man(a1-6)]Man(b1-4)GlcNAc(b1-4)[Fuc(a1-6)]GlcNAc", "summary_of_the_method": "as §1"}, "[17]": {"target": "Gal(b1-4)GlcNAc(b1-2)[Gal(b1-4)GlcNAc(b1-4)]Man(a1-3)[Gal(b1-4)GlcNAc(b1-2)[Gal(b1-4)GlcNAc(b1-6)]Man(a1-6)]Man(b1-4)GlcNAc(b1-4)GlcNAc", "summary_of_the_method": "as §1"}, "[18]": {"target": "Gal(b1-4)GlcNAc(b1-2)[Gal(b1-4)GlcNAc(b1-6)]Man(a1-6)[Gal(b1-4)GlcNAc(b1-2)Man(a1-3)]Man(b1-4)GlcNAc(b1-4)[Fuc(a1-6)]GlcNAc", "summary_of_the_method": "as §1"}, "[19]": {"target": "Gal(b1-4)GlcNAc(b1-3)Gal(b1-4)GlcNAc(b1-2)Man(a1-3)[Gal(b1-4)GlcNAc(b1-3)Gal(b1-4)GlcNAc(b1-2)Man(a1-6)]Man(b1-4)GlcNAc(b1-4)[Fuc(a1-6)]GlcNAc", "summary_of_the_method": "as §1"}, "[20]": {"target": "Gal(b1-4)GlcNAc(b1-3)Gal(b1-4)GlcNAc(b1-2)[Gal(b1-4)GlcNAc(b1-3)Gal(b1-4)GlcNAc(b1-6)]Man(a1-6)[Gal(b1-4)GlcNAc(b1-3)Gal(b1-4)GlcNAc(b1-2)Man(a1-3)]Man(b1-4)GlcNAc(b1-4)[Fuc(a1-6)]GlcNAc", "summary_of_the_method": "as §1"}, "[21]": {"target": "Gal(b1-4)GlcNAc(b1-3)Gal(b1-4)GlcNAc(b1-3)Gal(b1-4)GlcNAc(b1-2)[Gal(b1-4)GlcNAc(b1-3)Gal(b1-4)GlcNAc(b1-3)Gal(b1-4)GlcNAc(b1-6)]Man(a1-6)[Gal(b1-4)GlcNAc(b1-3)Gal(b1-4)GlcNAc(b1-3)Gal(b1-4)GlcNAc(b1-2)Man(a1-3)]Man(b1-4)GlcNAc(b1-4)[Fuc(a1-6)]GlcNAc", "summary_of_the_method": "as §1"}, "[22]": {"target": "Gal(b1-4)GlcNAc(b1-3)Gal(b1-4)GlcNAc(b1-3)Gal(b1-4)GlcNAc(b1-3)Gal(b1-4)GlcNAc(b1-2)Man(a1-3)[Gal(b1-4)GlcNAc(b1-3)Gal(b1-4)GlcNAc(b1-3)Gal(b1-4)GlcNAc(b1-3)Gal(b1-4)GlcNAc(b1-2)Man(a1-6)]Man(b1-4)GlcNAc(b1-4)GlcNAc", "summary_of_the_method": "as §1"}, "[23]": {"target": "Gal(b1-4)GlcNAc(b1-3)Gal(b1-4)GlcNAc(b1-3)Gal(b1-4)GlcNAc(b1-3)Gal(b1-4)GlcNAc(b1-2)[Gal(b1-4)GlcNAc(b1-3)Gal(b1-4)GlcNAc(b1-3)Gal(b1-4)GlcNAc(b1-3)Gal(b1-4)GlcNAc(b1-6)]Man(a1-6)[Gal(b1-4)GlcNAc(b1-3)Gal(b1-4)GlcNAc(b1-3)Gal(b1-4)GlcNAc(b1-3)Gal(b1-4)GlcNAc(b1-2)Man(a1-3)]Man(b1-4)GlcNAc(b1-4)[Fuc(a1-6)]GlcNAc", "summary_of_the_method": "as §1"}}, "note": "Shown is part of a subset that was picked to be rich in the strongest signals."}
{"binder": "ECL (Erythrina cristagalli), Q6YD91 (protein) VETISFSFSEFEPGNNDLTLQGAAIITQSGVLQLTKINQNGMPAWDSTGRTLYTKPVHIWDMTTGTVASFETRFSFSIEQPYTRPLPADGLVFFMGPTKSKPAQGYGYLGVFNNSKQDNSYQTLAVEFDTFSNPWDPPQVPHIGIDVNSIRSIKTQPFQLDNGQVANVVIKYDASSKILLAVLVYPSSGAIYTIAEIVDVKQVLPEWVDVGLSGATGAQRDAAETHDVYSWSFHASLPETND", "values": [{"measurement": "glycan array binding signal (z-score)", "setting": "Fuc(a1-2)Gal", "value": -0.188}, {"measurement": "glycan array binding signal (z-score)", "setting": "[1]", "value": -0.443}, {"measurement": "glycan array binding signal (z-score)", "setting": "[2]", "value": -0.094}, {"measurement": "glycan array binding signal (z-score)", "setting": "[3]", "value": -0.031}, {"measurement": "glycan array binding signal (z-score)", "setting": "[4]", "value": 0.053}, {"measurement": "glycan array binding signal (z-score)", "setting": "[5]", "value": -0.165}, {"measurement": "glycan array binding signal (z-score)", "setting": "[6]", "value": -0.185}, {"measurement": "glycan array binding signal (z-score)", "setting": "[7]", "value": -0.173}, {"measurement": "glycan array binding signal (z-score)", "setting": "[8]", "value": -0.206}, {"measurement": "glycan array binding signal (z-score)", "setting": "[9]", "value": -0.306}, {"measurement": "glycan array binding signal (z-score)", "setting": "[10]", "value": -0.274}, {"measurement": "glycan array binding signal (z-score)", "setting": "[11]", "value": 0.775}, {"measurement": "glycan array binding signal (z-score)", "setting": "[12]", "value": 0.251}, {"measurement": "glycan array binding signal (z-score)", "setting": "[13]", "value": -0.116}, {"measurement": "glycan array binding signal (z-score)", "setting": "[14]", "value": -0.141}, {"measurement": "glycan array binding signal (z-score)", "setting": "[15]", "value": -0.546}, {"measurement": "glycan array binding signal (z-score)", "setting": "Gal(b1-4)GlcNAc(b1-2)Man", "value": -0.311}, {"measurement": "glycan array binding signal (z-score)", "setting": "[16]", "value": 0.114}, {"measurement": "glycan array binding signal (z-score)", "setting": "[17]", "value": 4.03}, {"measurement": "glycan array binding signal (z-score)", "setting": "[18]", "value": 5.09}, {"measurement": "glycan array binding signal (z-score)", "setting": "[19]", "value": 4.13}, {"measurement": "glycan array binding signal (z-score)", "setting": "[20]", "value": 6.18}, {"measurement": "glycan array binding signal (z-score)", "setting": "[21]", "value": 5.28}, {"measurement": "glycan array binding signal (z-score)", "setting": "[22]", "value": 3.58}, {"measurement": "glycan array binding signal (z-score)", "setting": "[23]", "value": 5.63}]}
